Results on four compounds are retold here after PubChem BioAssay (EPA / NIEHS).

Active and inactive are the calls of the source. Rule for the calls: active = hit-call score of the fitted dose curve at least 0.9, where 1 is the maximum; inactive = score below 0.9.

As a reminder, the AC50 is the concentration at which the activity in the assay is half-maximal.

The nature of assay [1]: ATG_E_Box_CIS: Attagene CIS-FACTORIAL HepG2 Assay for human Enhancer Box (E-box) (AID 2282936). Conditions: HepG2 E-box cis-reporter transcription, actives raise or lower the signal. In short, it runs like this:
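HepG2 cells transiently transfected with multiplexed cis-element reporter units, dosed 24 h; reporter mRNA quantified by RT-PCR, 6-FAM labelling, HpaI digestion and capillary electrophoresis. E-box (USF1) signal fitted bidirectionally vs DMSO.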

Assay [2] in a line: ATG_M_61_CIS: Attagene CIS-FACTORIAL HepG2 Assay for M61 Transcription Factor (Internal Marker) (AID 2282937). The conditions noted are these: HepG2 Attagene CIS-FACTORIAL M61 internal marker reporter; actives raise or lower the signal. In short, it runs like this: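 Human liver HepG2, transient MRTU transfection (cis promoter elements), 24 h compound. Total RNA → oligo(dT) RT → PCR → FAM label → HpaI → CE. Internal background marker; bidirectional fitting, DMSO = baseline.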

A short description of assay [3]: ATG_EGR_CIS: Attagene CIS-FACTORIAL HepG2 Assay for human Early Growth Response 1 (EGR1) (AID 2282938). Conditions: HepG2 Attagene CIS-FACTORIAL EGR reporter mRNA; actives raise or lower the signal. In short, it runs like this:
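Transient transfection of human HepG2 with multiple cis-regulated reporter units, chemical exposure 24 h, total RNA isolated. Reverse transcription, PCR, fluorescent labelling and capillary electrophoresis quantify reporter transcripts; activity fitted bidirectionally against DMSO.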

Assay [4] in a line: ATG_M_19_CIS: Attagene CIS-FACTORIAL HepG2 Assay for M19 Transcription Factor (Internal Marker) (AID 2282939). The conditions noted are these: HepG2 Attagene CIS-FACTORIAL M19 internal marker reporter; actives raise or lower the signal. In short, it runs like this: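 Readout: fluorescent reporter-transcript fragments by capillary electrophoresis after RT-PCR. Human HepG2 liver cells carried transfected MRTU constructs reporting endogenous transcription-factor activity; exposure 24 h. Gain or loss of signal fitted relative to DMSO.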

A short description of assay [5]: ATG_Ets_CIS: Attagene CIS-FACTORIAL HepG2 Assay for human Erythroblast Transformation Specific (ETS) (AID 2282941). Conditions: HepG2 ETS cis-reporter transcription, actives raise or lower the signal. The method in brief:
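After transient cis-reporter transfection, HepG2 cells receive test chemical for 24 h. Reporter mRNA levels, measured by RT-PCR and capillary electrophoresis fluorescence, are analysed bidirectionally relative to the DMSO baseline.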

The target of assay [6] is Hepatocyte nuclear factor 3-beta (Homo sapiens) (UniProt Q9Y261). Briefly: ATG_FoxA2_CIS: Attagene CIS-FACTORIAL HepG2 Assay for human Forkhead box A2 (FOXA2) (AID 2282942). The conditions noted are these: HepG2 cis-reporter transcription factor activity, 24 h; actives raise or lower the signal. The method in brief: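 Transient MRTU transfection of HepG2 liver cells; 24 h treatment; total RNA → oligo(dT) RT → PCR → FAM primer extension → HpaI cut → CE. Bidirectional fit vs DMSO.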

Assay [7] is described as follows: ATG_FoxO_CIS: Attagene CIS-FACTORIAL HepG2 Assay for human Forkhead box O (FoxO) (AID 2282943). The conditions noted are these: HepG2 Attagene cis-reporter, FoxO element, mRNA; actives raise or lower the signal. The method in brief:
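Transfected HepG2 reporter cells exposed to test chemical for 24 h; reporter RNA measured by reverse transcription, PCR and fluorescent capillary electrophoresis; curves fitted for increases and decreases against DMSO.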

Assay [8] is described as follows: ATG_GATA_CIS: Attagene CIS-FACTORIAL HepG2 Assay for human GATA Binding Protein (AID 2282944). Conditions: HepG2 GATA cis-element reporter, Attagene multiplex mRNA; actives raise or lower the signal. In short, it runs like this:
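Read-out: fluorescent reporter mRNA fragments resolved by capillary electrophoresis after RT-PCR. Human liver HepG2 cells carried transiently transfected cis-regulated reporter constructs; chemicals incubated 24 h; gain or loss of signal fitted relative to DMSO.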

The nature of assay [9]: ATG_GLI_CIS: Attagene CIS-FACTORIAL HepG2 Assay for human Zinc Finger Protein GLI1 (AID 2282945). The conditions noted are these: HepG2, Attagene cis-factorial reporter mRNA, GLI element; actives raise or lower the signal. In short, it runs like this:
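Transiently transfected HepG2 cells report endogenous transcription factor activity via cis-element-driven reporter units. After 24 h compound exposure, reporter mRNA was measured by RT-PCR with capillary electrophoresis; bidirectional fitting against DMSO baseline.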

The nature of assay [10]: ATG_GRE_CIS: Attagene CIS-FACTORIAL HepG2 Assay for human Glucocorticoid Response Elements (GRE) (AID 2282947). Conditions: HepG2 GRE cis-reporter, Attagene multiplex mRNA; actives raise or lower the signal. In short, it runs like this:
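Transiently transfected HepG2 cells carrying GRE cis-reporter units (endogenous TF activity) dosed 24 h; reporter mRNA quantified by RT-PCR, 6-FAM labelling, HpaI digestion and capillary electrophoresis. Bidirectional fit versus DMSO baseline.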

A short description of assay [11]: ATG_ISRE_CIS: Attagene CIS-FACTORIAL HepG2 Assay for human Interferon Regulatory Factor 1 (IRF1) binding to an Interferon-Stimulated Response Element (ISRE) (AID 2282948). The conditions noted are these: HepG2 ISRE cis-reporter (Attagene), mRNA transcription readout; actives raise or lower the signal. In short, it runs like this: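 Quantitation relies on labelled RT-PCR fragments separated by capillary electrophoresis. Human HepG2 cells bearing cis-promoter reporter constructs were treated 24 h; DMSO served as baseline for bidirectional fitting.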

The nature of assay [12]: ATG_M_32_CIS: Attagene CIS-FACTORIAL HepG2 Assay for M32 Transcription Factor (Internal Marker) (AID 2282949).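 Note: background control marker of the multiplexed CIS panel rather than a real target.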 Conditions: HepG2 Attagene cis-factorial M32 reporter, mRNA; actives raise or lower the signal. The method in brief: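 Fluorescent capillary electrophoresis peaks of HpaI-digested, FAM-labelled RT-PCR reporter products give the signal. Source: transiently transfected human liver HepG2 cells, 24 h after chemical dosing; bidirectional fitting against DMSO.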

A short description of assay [13]: ATG_M_06_CIS: Attagene CIS-FACTORIAL HepG2 Assay for M06 Transcription Factor (Internal Marker) (AID 2282950). Conditions: HepG2 Attagene CIS-FACTORIAL M06 internal marker reporter; actives raise or lower the signal. In short, it runs like this:
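Terse: HepG2, transient MRTU transfection (FuGene 6), 24 h dosing; total RNA, oligo(dT) RT, PCR, FAM label, HpaI cut, capillary electrophoresis; bidirectional fit vs DMSO baseline; background-control endpoint.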

The target of assay [14] is Hypoxia-inducible factor 1-alpha (Homo sapiens) (UniProt Q16665). Nature of the assay: ATG_HIF1a_CIS: Attagene CIS-FACTORIAL HepG2 Assay for human Hypoxia Inducible Factor 1 (HIF1A) (AID 2282951). The conditions noted are these: HepG2 Attagene cis-factorial HIF1a reporter transcription; actives raise or lower the signal. In short, it runs like this:
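Transient MRTU transfection of human HepG2 liver cells, 24 h compound treatment, then total RNA isolation, oligo(dT) reverse transcription, PCR amplification, fluorescent labelling and capillary electrophoresis of reporter fragments. Gain or loss relative to DMSO.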

The target in assay [15] is Hepatocyte nuclear factor 6 (Homo sapiens) (UniProt Q9UBC0). Briefly: ATG_HNF6_CIS: Attagene CIS-FACTORIAL HepG2 Assay for human Hepatocyte Nuclear Factor 6 (HNF6) (AID 2282952). Conditions: HepG2 Attagene cis-factorial HNF6 reporter transcription; actives raise or lower the signal. In short, it runs like this:
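HepG2, transient MRTU transfection (cis promoters); 24 h chemical exposure; total RNA → oligo(dT) RT → PCR → 6-FAM labelling → HpaI cut → CE; bidirectional fit vs DMSO.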

The target of assay [16] is Heat shock factor protein 1 (Homo sapiens) (UniProt Q00613). Nature of the assay: ATG_HSE_CIS: Attagene CIS-FACTORIAL HepG2 Assay for human Heat Shock Transcription Factor 1 (HSE) (AID 2282953). Conditions: HepG2 HSE cis-reporter, Attagene RNA transcription; actives raise or lower the signal. The method in brief: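 Read-out: fluorescence of reporter-specific RT-PCR fragments separated by capillary electrophoresis. HepG2 carrying transfected cis-element reporter units; 24 h dosing; activity fitted in both directions relative to DMSO baseline.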

Assay [17] in a line: ATG_MRE_CIS: Attagene CIS-FACTORIAL HepG2 Assay for human Metal Responsive Element (MRE) (AID 2282954). Conditions: HepG2 MRE cis-reporter transcription, Attagene multiplex; actives raise or lower the signal. In short, it runs like this:
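HepG2 cells transiently transfected with cis-element-driven reporter units; mRNA measured 24 h after dosing. Reporter transcripts quantified by RT-PCR, FAM labelling, HpaI digestion and capillary electrophoresis; bidirectional fit versus DMSO.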

A short description of assay [18]: ATG_ERE_CIS: Attagene CIS-FACTORIAL HepG2 Assay for Estrogen Response Element (ERE) (AID 2282940). The conditions noted are these: HepG2 ERE cis-reporter, Attagene RNA transcript; actives raise or lower the signal. The method in brief:
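Readout: reporter mRNA induction by RT-PCR, FAM-labelled primer extension, HpaI digestion and capillary electrophoresis, 24 h after dosing transfected HepG2 cells. Endogenous transcription factors act on cis-element-regulated reporters. Gain or loss fitted against DMSO.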

Assay [19] can be described thus: ATG_PBREM_CIS: Attagene CIS-FACTORIAL HepG2 Assay for human Phenobarbital-responsive Enhancer Module (PBREM) (AID 2282955). Conditions: HepG2 PBREM cis-reporter, Attagene multiplexed transcription; actives raise or lower the signal. In short, it runs like this: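 Endogenous transcription factors in human liver HepG2 cells drive a PBREM cis-element reporter, whose transcript level after 24 h treatment is quantified by RT-PCR with capillary electrophoresis; activity fitted in both directions against DMSO.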

Assay [20] deals with Bile acid receptor (Homo sapiens) (UniProt Q96RI1). Nature of the assay: ATG_IR1_CIS: Attagene CIS-FACTORIAL HepG2 Assay for human Nuclear Receptor Subfamily 1 Group H Member 4 (NR1H4), IR1 submotif (AID 2282946). The conditions noted are these: IR1 reporter transcription, actives raise or lower the signal. In short, it runs like this:
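HepG2 cells transiently transfected with multiple cis-promoter-driven reporter units to measure endogenous transcription factor activity; 24 h exposure. Reporter mRNA read by RT-PCR, FAM labelling, HpaI digestion and capillary electrophoresis. Bidirectional fit versus DMSO.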

Sequence of Hepatocyte nuclear factor 6 (Homo sapiens) (Q9UBC0 whole entry, looked up): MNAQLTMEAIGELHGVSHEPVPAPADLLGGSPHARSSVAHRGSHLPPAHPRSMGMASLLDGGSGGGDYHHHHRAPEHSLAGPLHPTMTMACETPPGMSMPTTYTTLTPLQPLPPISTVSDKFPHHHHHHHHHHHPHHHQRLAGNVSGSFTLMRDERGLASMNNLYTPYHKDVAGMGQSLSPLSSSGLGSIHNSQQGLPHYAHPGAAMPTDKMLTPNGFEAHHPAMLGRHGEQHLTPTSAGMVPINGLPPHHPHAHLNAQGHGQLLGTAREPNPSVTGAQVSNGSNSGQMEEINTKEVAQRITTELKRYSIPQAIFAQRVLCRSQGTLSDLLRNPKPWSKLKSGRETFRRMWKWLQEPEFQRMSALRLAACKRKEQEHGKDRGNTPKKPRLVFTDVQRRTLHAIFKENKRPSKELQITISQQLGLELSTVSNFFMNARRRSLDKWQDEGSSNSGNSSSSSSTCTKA
Sequence of Hypoxia-inducible factor 1-alpha (Homo sapiens) (Q16665 whole entry, looked up, the tested form may be a part): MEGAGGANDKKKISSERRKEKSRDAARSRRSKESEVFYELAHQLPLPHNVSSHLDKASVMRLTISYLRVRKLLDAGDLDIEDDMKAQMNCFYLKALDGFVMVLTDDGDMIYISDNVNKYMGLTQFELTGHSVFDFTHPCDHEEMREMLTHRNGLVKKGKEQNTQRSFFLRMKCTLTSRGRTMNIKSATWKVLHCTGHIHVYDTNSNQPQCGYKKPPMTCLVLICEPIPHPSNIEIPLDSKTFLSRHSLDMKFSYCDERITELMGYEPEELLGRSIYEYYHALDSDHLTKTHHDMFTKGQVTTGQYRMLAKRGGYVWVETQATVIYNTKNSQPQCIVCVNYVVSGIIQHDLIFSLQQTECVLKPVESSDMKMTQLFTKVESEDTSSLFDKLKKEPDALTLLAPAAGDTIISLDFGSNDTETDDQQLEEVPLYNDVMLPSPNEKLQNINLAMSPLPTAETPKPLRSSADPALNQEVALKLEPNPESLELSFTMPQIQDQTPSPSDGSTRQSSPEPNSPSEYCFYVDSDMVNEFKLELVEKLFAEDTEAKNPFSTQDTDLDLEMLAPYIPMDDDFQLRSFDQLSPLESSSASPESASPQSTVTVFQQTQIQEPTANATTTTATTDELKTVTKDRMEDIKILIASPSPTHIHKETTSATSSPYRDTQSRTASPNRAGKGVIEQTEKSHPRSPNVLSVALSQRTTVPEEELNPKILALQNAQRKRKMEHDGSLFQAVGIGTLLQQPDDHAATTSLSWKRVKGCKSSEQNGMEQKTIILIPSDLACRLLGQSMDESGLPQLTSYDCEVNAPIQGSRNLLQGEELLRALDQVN
Sequence of Hepatocyte nuclear factor 3-beta (Homo sapiens) (Q9Y261 whole entry, looked up): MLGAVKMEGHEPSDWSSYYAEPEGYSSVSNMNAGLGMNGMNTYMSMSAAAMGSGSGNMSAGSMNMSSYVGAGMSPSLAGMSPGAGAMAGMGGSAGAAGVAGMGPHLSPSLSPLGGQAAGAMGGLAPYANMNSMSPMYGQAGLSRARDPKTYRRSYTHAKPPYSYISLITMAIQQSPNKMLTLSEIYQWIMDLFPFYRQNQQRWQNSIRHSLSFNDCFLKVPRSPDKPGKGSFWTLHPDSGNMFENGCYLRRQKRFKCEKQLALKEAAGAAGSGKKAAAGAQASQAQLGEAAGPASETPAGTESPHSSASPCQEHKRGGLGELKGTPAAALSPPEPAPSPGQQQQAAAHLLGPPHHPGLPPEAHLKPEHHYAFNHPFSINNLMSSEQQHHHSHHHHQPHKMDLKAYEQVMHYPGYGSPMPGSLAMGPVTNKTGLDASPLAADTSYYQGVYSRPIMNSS
Sequence of Heat shock factor protein 1 (Homo sapiens) (Q00613 whole entry, looked up, the tested form may be a part): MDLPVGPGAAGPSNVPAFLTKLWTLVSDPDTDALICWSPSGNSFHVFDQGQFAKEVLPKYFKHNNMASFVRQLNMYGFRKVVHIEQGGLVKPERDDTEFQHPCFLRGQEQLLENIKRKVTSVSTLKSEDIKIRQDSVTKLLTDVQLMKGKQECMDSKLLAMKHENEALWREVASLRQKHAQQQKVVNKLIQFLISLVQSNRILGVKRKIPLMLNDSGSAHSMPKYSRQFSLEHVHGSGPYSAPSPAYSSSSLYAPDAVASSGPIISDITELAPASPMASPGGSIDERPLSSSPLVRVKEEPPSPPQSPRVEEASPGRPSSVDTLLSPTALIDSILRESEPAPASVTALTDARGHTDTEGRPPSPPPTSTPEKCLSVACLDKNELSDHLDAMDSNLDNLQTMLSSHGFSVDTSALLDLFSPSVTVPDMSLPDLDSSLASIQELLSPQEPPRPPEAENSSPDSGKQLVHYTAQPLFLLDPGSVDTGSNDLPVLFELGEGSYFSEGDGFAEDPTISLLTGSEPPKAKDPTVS
Sequence of Bile acid receptor (Homo sapiens) (Q96RI1 whole entry, looked up): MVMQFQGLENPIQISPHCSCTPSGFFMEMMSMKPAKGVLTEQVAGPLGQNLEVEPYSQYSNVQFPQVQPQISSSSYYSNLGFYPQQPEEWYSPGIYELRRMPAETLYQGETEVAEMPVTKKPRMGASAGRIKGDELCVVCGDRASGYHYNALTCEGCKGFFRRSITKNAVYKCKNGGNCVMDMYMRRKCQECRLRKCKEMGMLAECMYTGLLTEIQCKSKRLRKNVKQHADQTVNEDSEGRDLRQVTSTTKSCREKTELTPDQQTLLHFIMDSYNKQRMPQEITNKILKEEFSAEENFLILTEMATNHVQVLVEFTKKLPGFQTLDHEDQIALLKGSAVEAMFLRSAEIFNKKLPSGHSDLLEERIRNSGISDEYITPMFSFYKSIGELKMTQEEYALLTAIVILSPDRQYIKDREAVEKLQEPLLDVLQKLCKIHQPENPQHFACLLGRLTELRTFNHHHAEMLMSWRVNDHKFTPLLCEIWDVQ

In the case of `CC(=O)OC[C@H]1O[C@@](COC(C)=O)(O[C@H]2O[C@H](COC(C)=O)[C@@H](OC(C)=O)[C@H](OC(C)=O)[C@H]2OC(C)=O)[C@@H](OC(C)=O)[C@@H]1OC(C)=O`, the result in assay [1], in [2], in [3], in assay [4], in assay [5] and in [6] was inactive. Further, the outcome in assay [7], in [8], in assay [9], in assay [10], in assay [11] and in assay [12] was inactive. Besides, the compound was called inactive in assay [13], in assay [14], in assay [15], in assay [16] and in [17].

For `Cc1ccc(N)cc1O`, the result in assay [2], in assay [3], in [4], in assay [18], in assay [5] and in [6] was inactive. The compound was classed as inactive in assay [7], in [8], in assay [9], in assay [10], in [11] and in assay [12]. Moreover, the outcome in [13], in [14], in [15], in assay [16], in [17] and in [19] was inactive.

As to `CNS(=O)(=O)c1cc(C(=O)N2CCC(CCN3C4CCC3CC(n3c(C)nc5ccccc53)C4)(c3cccc(F)c3)CC2)c(Cl)cc1F` (stereo not drawn), the result in [1], in [2], in assay [3], in assay [4], in [5] and in assay [6] was inactive. For the same compound, the result in [7], in assay [8], in assay [9], in assay [13], in assay [14] and in assay [15] was inactive. Besides, the call in assay [16] and in assay [17] was inactive. Moreover, the AC50 is 3.85 µM (active) in [20] and 8.05 µM (active) in assay [11].

Consider `CN(C)c1ccc(N=NS(=O)(=O)O)cc1`, for which the outcome in [1], in assay [2], in [3], in assay [4], in assay [5] and in [6] was inactive. Moreover, the compound was called inactive in assay [7], in assay [8], in assay [9], in [10], in [11] and in assay [12]. For the same compound, the compound was called inactive in assay [13], in assay [15], in assay [17] and in [19]. Also, the AC50 in assay [14] was 40.9 µM (active).
